Among the data in PubChem BioAssay AID1159580 (chemical genetic matrix, 2015) are normalized growth values, retold here.

SMILES strings stand for the structures. The campaign covered roughly 5,500 compounds. About 2,000 (36%) were called active. Inconclusive results (about 18%) are left out. Some of the results follow. A number with no mark means an inactive call. Rule as the data show it: active = normalized growth mostly below about 0.91 (no sharp cut-off); inconclusive = no clear call, values can overlap the other calls; inactive = mostly above about 0.92.

The nature of the assay: chemical genetic growth profiling, strain panel (AID 1159580).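 Also: tested at 20 µM; growth read once vehicle control cultures reached saturation at 30 °C; 1 = growth at the plate median or of vehicle wells; lower values mean less growth of the strain.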 The settings on record: S. cerevisiae deletion strains, growth OD.
Where [1] appears, read: locus YAL040C, strain CLN3, hits give low values.
Setting [2] is: locus YCL061C, strain MRC1 (second series), hits give low values.
[3] abbreviates: locus YDR150W, strain NUM1, hits give low values.
[4] abbreviates: locus YDR363W, strain ESC2, hits give low values.
Setting [5] is: locus YER002W, strain NOP16, hits give low values.
[6] abbreviates: locus YGR078C, strain PAC10, hits give low values.
Where [7] appears, read: locus YMR263W, strain SAP30, hits give low values.
Setting [8] is: locus YNL128W, strain TEP1, hits give low values.
[9] abbreviates: locus YNL175C, strain NOP13, hits give low values.
[10] abbreviates: locus YNL197C, strain WHI3, hits give low values.
Setting [11] is: locus YNL224C, strain SQS1, hits give low values.
Setting [12] is: locus YOR083W, strain WHI5 (second series), hits give low values.
Where [13] appears, read: locus YPL241C, strain CIN2, hits give low values.

For the compound `COc1cc2nc(N3CCN(C(=O)OCc4ccccc4)C(C(=O)NC(C)(C)C)C3)nc(N)c2cc1OC` (stereo not drawn), the normalized growth under setting [1] was 0.999; the normalized growth under setting [2] is 0.984; the normalized growth under setting [3] is 0.997; the normalized growth under setting [4] is 0.967; the normalized growth under setting [5] is 1.14 [resistant] (active); the normalized growth under setting [6] was 1.01. Moreover, the normalized growth runs as follows: under setting [7], 0.993; (locus YMR307W, strain GAS1, hits give low values) 0.989; under setting [8], 1.08; under setting [9], 1.02; under setting [10], 1.03; under setting [11], 1.03. The normalized growth runs as follows: (locus YNL322C, strain KRE1, hits give low values) 0.985; under setting [12], 1.07; under setting [13], 0.991.
Consider `COc1cc2nc(N3CCN(C(=O)C4COc5ccccc5O4)CC3)nc(N)c2cc1OC` (stereo not drawn), for which the normalized growth was 0.982 under setting [1]; 0.985 under setting [2]; 1.07 under setting [4]; 1.01 under setting [5]; 0.986 under setting [6]; 1.03 (locus YHR030C, strain SLT2, hits give low values). For the same compound, the normalized growth was 0.981 (locus YHR079C, strain IRE1, hits give low values); 0.983 (locus YJL095W, strain BCK1, hits give low values); 0.968 (locus YJR066W, strain TOR1, hits give low values); 0.999 (locus YLR113W, strain HOG1, hits give low values); 1.01 under setting [7]; 1.01 under setting [8]. For the same compound, the normalized growth is 0.99 under setting [9]; 0.939 (locus YNL183C, strain NPR1, hits give low values); 0.947 under setting [10]; 1.01 under setting [11]; 0.988 under setting [12]; 0.983 (locus YOR231W, strain MKK1, hits give low values). Further, the normalized growth (locus YPL256C, strain CLN2, hits give low values) was 0.988.
Consider `COc1cc2nc(N3CC=[N+](C(=O)c4ccco4)CC3)nc(N)c2cc1OC`, for which the normalized growth runs as follows: under setting [1], 1.02; under setting [2], 1; under setting [3], 1; under setting [4], 1.01; under setting [5], 1.01; under setting [6], 1.01. Further, the normalized growth is 1.01 (locus YGR229C, strain SMI1, hits give low values); 1 under setting [8]; 0.978 (locus YNL153C, strain GIM3, hits give low values); 0.998 under setting [9]; 1.01 under setting [10]; 1.06 under setting [11]. The normalized growth is, setting by setting: under setting [12], 1.01; under setting [13], 1.
